{"source": "PubChem BioAssay (NCI)", "note": "The panel holds about 83,000 compounds, 20% with a hit somewhere; the sample as a whole holds those more often.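 For each line, cells grew in 96-well plates with the test compound present at a single concentration for 48 hours.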 The source made the active and inactive calls."}
{"tested_on": "SW-620 colon", "assay": "NCI-60 one-dose screen, 48 h (100 = growth as untreated, 0 = no growth, -100 = all killed)", "details": "10 µM", "procedure": "Growth inhibition of the SW-620 human tumor cell line is measured as a screen for anti-cancer activity. Cells are grown in 96 well plates and exposed to the test compound for 48 hours. Compounds are tested at a single concentration, which is 10^-5 M for most compounds. The reported endpoint is percent growth (GI% or GIPRCNT), where numbers from 0 - 100% represent growth inhibition, and numbers from -100% - 0 represent cell death. For example, a value of 40 represents 60% growth inhibition. A value of 0 means no net growth occurred over the course of the experiment. A value of -40 indicates 40% of cells at the beginning of the experiment died by the end of the experiment. A value of -100 means all cells are dead at the end of the experiment.\nNCI-60 Human Tumor Cell Lines Screen was performed using the standard one-dose NCI protocol, which is described in more detail at https://dtp.cancer.gov/discovery_development/nci-60/default.htm.\nCompounds with GIPRCNT values below 10 were considered active. Activity score was based on GIPRCNT using the following formula: […]\nScore is 0 for GIPRCNT values of 100 or above, 50 for GIPRCNT values of 0, and 100 for GIPRCNT values of -100."}
{"smiles": "COC(=O)c1c(C(=O)OC)c2n(c1C)[C@@H]([C@@H](C)[C@H]1CC[C@H]3[C@@H]4CCC5=CC(=O)CC[C@]5(C)[C@H]4CC[C@]13C)SC2", "growth": "34.2% (inactive)"}
{"smiles": "Clc1ccc2c(N/N=C/c3c[nH]c4ccc(Br)cc34)ccnc2c1", "growth": "2.03% (active)"}
{"smiles": "COc1ccc(C(C)=C(c2ccc(OCCCN(C)C)cc2)c2ccc(OCCCN(C)C)cc2)cc1", "growth": "-59.4% (active)"}
{"smiles": "COc1cccc(COc2ccc(/C=C3\\Oc4cc(O)ccc4C3=O)cc2)c1", "growth": "36% (inactive)"}
{"smiles": "O=C(c1ccc(Cl)cc1)C1[C@H](c2ccccc2Br)[C@@H](c2ccccc2)NC12C(=O)Nc1ccc(Cl)cc12", "note": "(stereo not given in full)", "growth": "8.7% (active)"}
{"smiles": "Cc1ccc(-c2nc(Nc3ccccc3C(=O)O)c3ccccc3n2)cc1", "growth": "14.5% (inactive)"}
{"smiles": "CCCCCc1ccc(S(=O)(=O)Nc2cc(-c3csc(N(C)C(C)=O)n3)ccc2N2CCN(C)CC2)cc1", "growth": "8.57% (active)"}
{"smiles": "CN(C(=O)c1ccc(C(F)(F)F)cc1C(F)(F)F)c1sc2c(c1C#N)CCC(=O)C2", "growth": "18.9% (inactive)"}
{"smiles": "O=C(Nc1ccc(OCC(=O)c2ccccc2)cc1)Nc1ccc(Cl)c(C(F)(F)F)c1", "growth": "32% (inactive)"}
{"smiles": "Nc1nc(Nc2ccccc2)nn1Cc1c(Cl)cccc1Cl", "growth": "56.3% (inactive)"}
{"smiles": "Cc1ccc2nc3c(nc2c1)c1cc(I)ccc1n3CCN(C)C", "growth": "15.9% (inactive)"}
{"smiles": "CO[C@@H]1CSSC1Cn1nc(-c2ccc(Oc3ccccc3)cc2)c2c(N)ncnc21", "note": "(stereo not given in full)", "growth": "29.1% (inactive)"}
{"smiles": "C=CC(=O)Nc1ccc(C(=O)/C=C/c2ccc(N(C)CCF)cc2)c(O)c1", "growth": "5.99% (active)"}
{"smiles": "O=C(NO)c1ccc(Cn2ccc3c(NCc4ccccc4)ncnc32)cc1", "growth": "-64.8% (active)"}
{"smiles": "O=C(N=Nc1c(O)[nH]c2ccc(Br)cc12)c1ccc2nc(-c3ccccc3)[nH]c2c1", "growth": "-60% (active)"}
{"smiles": "Cc1cccc(-c2nc(Nc3ccccc3C(=O)O)c3ccccc3n2)c1", "growth": "35.5% (inactive)"}
{"smiles": "O=C(c1ccc(O)cc1)C1[C@H](c2ccccc2Br)[C@@H](c2ccccc2)NC12C(=O)Nc1ccc(Br)cc12", "note": "(stereo not given in full)", "growth": "50.9% (inactive)"}
{"smiles": "COc1ccc(/C(CSc2nnc(-c3c[nH]c4ccccc34)n2-c2ccccc2)=N/O)cc1", "growth": "39.4% (inactive)"}
{"smiles": "CN1CCN(c2ccc(Nc3nc(NCCCNC(=O)c4ccc(F)cc4)c4sccc4n3)cc2)CC1", "growth": "58.3% (inactive)"}
{"smiles": "CCOC(=O)C1=C(N)N(c2ccccc2)C2=C(C(=O)CC(C)(C)C2)C1c1ccccc1OC", "note": "(stereo not given)", "growth": "107% (inactive)"}
{"smiles": "C=C(C)[C@@H]1CC[C@]2(C(=O)OC)CC[C@]3(C)[C@H](CC[C@@H]4[C@@]5(C)CC[C@H](N)C(C)(C)[C@@H]5CC[C@]43C)[C@@H]12", "growth": "-75.6% (active)"}
{"smiles": "COc1ccc2[nH]c(O)c(N=NC(=O)c3cc(-c4ccc(C)cc4)nc4ccccc34)c2c1", "growth": "107% (inactive)"}
{"smiles": "O=c1oc2ccc(-c3ccc(F)cc3F)cc2c(=O)n1-c1ccc(Cl)c(C(F)(F)F)c1", "growth": "13% (inactive)"}
{"smiles": "CNCc1cccc2c1OCCCCCC[C@@](C)(O)CC1(CC1)S(=O)(=O)c1ccc(cc1)-c1cnc(N)c(n1)C(=O)N2", "growth": "-84.6% (active)"}
{"smiles": "COc1ccc(-c2c(N)c(=O)n(C)c3ccccc23)cc1", "growth": "65.5% (inactive)"}
{"smiles": "CCCCOc1ccc(Nc2nc3ccccc3nc2Nc2ccc(OCCCC)cc2)cc1", "growth": "96.3% (inactive)"}
{"smiles": "C=C1CCC2C3(C)COC(c4ccccc4F)OC3CCC2(C)C1C/C=C1/C(=O)OCC1O", "note": "(stereo not given)", "growth": "-68.5% (active)"}
{"smiles": "O=C(/C=C/Nc1ccc(F)cc1F)c1ccc2c(c1)Nc1ccccc1S2", "growth": "55.1% (inactive)"}
{"smiles": "N[C@@H](CSSC[C@H](N)C(=O)Nc1ccc(OCC2CCCC2)cc1)C(=O)Nc1ccc(OCC2CCCC2)cc1", "growth": "-84% (active)"}
{"smiles": "O=C1CCC(N2Cc3cc(CC(=O)Nc4ccc(N5CCCCC5)cc4)ccc3C2=O)C(=O)N1", "note": "(stereo not given)", "growth": "24% (inactive)"}
{"smiles": "O=C(CNc1nc(-c2ccccc2)cs1)Nc1ccc(Cl)cc1[N+](=O)[O-]", "growth": "-60.6% (active)"}
{"smiles": "CSc1nc(-c2cccc(C)c2)c2cc(-c3ccccc3)n(C)c2n1", "growth": "20.3% (inactive)"}
{"smiles": "Cc1cc(C(F)(F)F)ccc1C(=O)Nc1sc2c(c1C#N)CCC(=O)C2", "growth": "-34.4% (active)"}
{"smiles": "Oc1ccc(/C=C2\\CCCc3cc4ccc(O)cc4[o+]c32)c(O)c1", "growth": "20.5% (inactive)"}
{"smiles": "Nc1nc2c(F)c(F)c(F)c(F)c2s1", "growth": "106% (inactive)"}
{"smiles": "c1ccc(C(=C(c2ccc(OCCN3CCCCC3)cc2)c2ccc(OCCN3CCCCC3)cc2)C2CCCC2)cc1", "growth": "-62.6% (active)"}
{"smiles": "CN1C/C(=C\\c2ccc(O)cc2O)c2[o+]c3cc(O)ccc3cc2C1", "growth": "23.1% (inactive)"}
{"smiles": "O=C(Cn1cc(CSc2nnc3oc4ccccc4n23)nn1)Nc1ccc(Br)cc1", "growth": "108% (inactive)"}
{"smiles": "COc1ccc(-c2nc(S(=O)(=O)c3ccc(C)cc3)c(S(C)(=O)=O)o2)cc1", "growth": "-58.5% (active)"}
{"smiles": "C=C1CCC2C3(C)COC(c4c(F)cccc4F)OC3CCC2(C)C1C/C=C1/C(=O)OCC1O", "note": "(stereo not given)", "growth": "-41.4% (active)"}
